The source of these data is PMC7862700, “An all-to-all approach to the identification of sequence-specific readers for epigenetic DNA modifications on cytosine”.

Holding throughout (test): DAPPL (digital affinity profiling via proximity ligation, sequencing); 10 mM Tris-HCl pH 7.5, 50 mM NaCl, 1 mM DTT, 4% glycerol, room temperature, 30 min; GST-TFs on glutathione beads, 16-mer random dsDNA library, 0.1% formaldehyde crosslink after washing; high values mean tight binding
What all share (conditions): protein: recombinant; tags: N-terminal GST; dsDNA, one strand shown

For one assay, the target named is T1, FLI1 (Homo sapiens, UniProt Q01543 1-452).
T1 sequence: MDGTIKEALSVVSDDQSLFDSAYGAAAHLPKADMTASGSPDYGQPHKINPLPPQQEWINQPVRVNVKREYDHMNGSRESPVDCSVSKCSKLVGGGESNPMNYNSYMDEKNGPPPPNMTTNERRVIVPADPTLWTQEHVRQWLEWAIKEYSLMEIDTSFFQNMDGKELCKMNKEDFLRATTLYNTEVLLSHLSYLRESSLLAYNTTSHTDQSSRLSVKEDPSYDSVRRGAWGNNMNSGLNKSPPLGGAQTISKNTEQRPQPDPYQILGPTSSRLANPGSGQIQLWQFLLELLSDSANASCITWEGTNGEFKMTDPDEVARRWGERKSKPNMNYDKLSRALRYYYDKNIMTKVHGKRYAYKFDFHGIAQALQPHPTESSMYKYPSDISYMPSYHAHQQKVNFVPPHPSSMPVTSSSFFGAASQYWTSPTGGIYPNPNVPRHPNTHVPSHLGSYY
The gist of the method:
(§1)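 Sequencing on an Illumina NextSeq500 followed washing, crosslinking with 0.1% formaldehyde, proximity ligation (BsaI/T4 ligase, 1 h, 37 °C) and PCR amplification of pools that had been incubated for 30 min at room temperature with 200 nmole of a random double-stranded 16-mer DNA library in Tris/NaCl/DTT/glycerol buffer. Each pool held DNA-barcoded human transcription factors, expressed in yeast as GST fusions and captured on glutathione beads, plus a tag-only sample. Binding signal is a hexamer's read frequency for a factor divided by its frequency in the tag-only sample.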

For a further assay, the target named is T2, ELK1 (Homo sapiens, UniProt P19419 1-428).
T2 sequence: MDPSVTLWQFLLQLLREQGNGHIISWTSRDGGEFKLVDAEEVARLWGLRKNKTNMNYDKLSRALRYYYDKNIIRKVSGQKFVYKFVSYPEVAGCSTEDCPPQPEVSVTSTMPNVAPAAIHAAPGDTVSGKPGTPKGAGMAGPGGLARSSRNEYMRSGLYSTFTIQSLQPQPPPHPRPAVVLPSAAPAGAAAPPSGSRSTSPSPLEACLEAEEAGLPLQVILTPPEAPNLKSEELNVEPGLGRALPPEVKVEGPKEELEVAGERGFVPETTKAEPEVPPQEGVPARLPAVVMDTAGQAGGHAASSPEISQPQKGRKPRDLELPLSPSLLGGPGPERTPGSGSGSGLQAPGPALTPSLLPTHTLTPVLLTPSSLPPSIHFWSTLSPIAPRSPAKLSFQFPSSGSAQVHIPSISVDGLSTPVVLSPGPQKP
Summed up: as §1

Another assay addresses T3, GABPA (Homo sapiens, UniProt Q06546 1-454).
T3 sequence: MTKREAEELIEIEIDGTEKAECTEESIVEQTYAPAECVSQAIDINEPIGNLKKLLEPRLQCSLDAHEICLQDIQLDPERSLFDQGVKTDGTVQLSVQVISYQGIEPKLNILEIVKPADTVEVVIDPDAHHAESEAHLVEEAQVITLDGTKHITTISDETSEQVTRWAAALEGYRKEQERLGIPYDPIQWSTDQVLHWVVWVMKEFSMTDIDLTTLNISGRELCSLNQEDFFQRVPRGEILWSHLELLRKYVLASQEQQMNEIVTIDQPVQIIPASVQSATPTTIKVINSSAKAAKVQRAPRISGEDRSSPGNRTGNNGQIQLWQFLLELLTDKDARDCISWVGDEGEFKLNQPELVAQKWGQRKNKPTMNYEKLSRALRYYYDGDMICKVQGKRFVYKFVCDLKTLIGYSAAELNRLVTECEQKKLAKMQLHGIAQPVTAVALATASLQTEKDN
The gist of the method: as §1

The next assay deals with T4, ERG (Homo sapiens, UniProt P11308 1-479).
T4 sequence: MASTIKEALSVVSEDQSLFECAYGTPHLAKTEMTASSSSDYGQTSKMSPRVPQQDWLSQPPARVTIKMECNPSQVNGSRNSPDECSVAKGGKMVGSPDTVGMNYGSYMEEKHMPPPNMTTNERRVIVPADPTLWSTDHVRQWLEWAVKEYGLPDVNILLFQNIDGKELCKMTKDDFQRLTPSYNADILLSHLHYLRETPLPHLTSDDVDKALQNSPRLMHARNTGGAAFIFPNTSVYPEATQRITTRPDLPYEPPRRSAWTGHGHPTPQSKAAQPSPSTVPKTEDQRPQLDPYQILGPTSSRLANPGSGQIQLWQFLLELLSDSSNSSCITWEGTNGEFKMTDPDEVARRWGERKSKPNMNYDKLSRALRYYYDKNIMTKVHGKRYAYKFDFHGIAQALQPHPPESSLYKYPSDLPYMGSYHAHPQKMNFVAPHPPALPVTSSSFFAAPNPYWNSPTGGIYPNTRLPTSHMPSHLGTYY
Summed up: as §1

The target of the next assay is ELF1 (Homo sapiens, UniProt P32519 1-619). The gist of the method: as §1
ELF1, sequence (P32519 whole entry): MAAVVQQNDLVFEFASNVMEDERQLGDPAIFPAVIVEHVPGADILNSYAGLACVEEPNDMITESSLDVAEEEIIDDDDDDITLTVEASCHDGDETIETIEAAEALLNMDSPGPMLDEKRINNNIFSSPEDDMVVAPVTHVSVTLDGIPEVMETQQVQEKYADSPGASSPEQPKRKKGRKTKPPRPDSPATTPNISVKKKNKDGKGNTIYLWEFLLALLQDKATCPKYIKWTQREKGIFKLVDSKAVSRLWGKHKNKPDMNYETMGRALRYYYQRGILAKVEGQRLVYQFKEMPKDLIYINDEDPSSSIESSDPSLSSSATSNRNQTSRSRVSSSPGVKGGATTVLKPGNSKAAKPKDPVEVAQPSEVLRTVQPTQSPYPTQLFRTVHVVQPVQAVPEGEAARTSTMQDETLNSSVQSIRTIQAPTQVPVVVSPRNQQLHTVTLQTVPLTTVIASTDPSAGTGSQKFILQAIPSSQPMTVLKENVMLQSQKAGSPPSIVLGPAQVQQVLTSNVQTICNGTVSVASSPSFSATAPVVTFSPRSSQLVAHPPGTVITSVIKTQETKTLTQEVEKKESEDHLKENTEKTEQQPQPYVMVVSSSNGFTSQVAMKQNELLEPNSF
The target in the next assay is T5, EHF (Homo sapiens, UniProt Q9NZC4 1-300).
T5 sequence: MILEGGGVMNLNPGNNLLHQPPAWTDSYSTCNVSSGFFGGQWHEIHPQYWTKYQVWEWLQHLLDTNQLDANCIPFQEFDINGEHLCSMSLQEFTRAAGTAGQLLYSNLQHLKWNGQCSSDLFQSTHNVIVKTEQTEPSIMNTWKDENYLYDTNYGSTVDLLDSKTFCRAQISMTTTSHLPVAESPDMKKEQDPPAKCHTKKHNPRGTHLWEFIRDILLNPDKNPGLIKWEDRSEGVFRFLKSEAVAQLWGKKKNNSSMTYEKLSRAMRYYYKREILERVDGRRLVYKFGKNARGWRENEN
Summed up:
as §1

Another assay has as its target SPI1 (Homo sapiens, UniProt P17947 1-270). The gist of the method:
as §1

In another assay the target is SPIB (Homo sapiens, UniProt Q01892 1-262). The gist of the method: as §1
SPIB, sequence (Q01892 whole entry): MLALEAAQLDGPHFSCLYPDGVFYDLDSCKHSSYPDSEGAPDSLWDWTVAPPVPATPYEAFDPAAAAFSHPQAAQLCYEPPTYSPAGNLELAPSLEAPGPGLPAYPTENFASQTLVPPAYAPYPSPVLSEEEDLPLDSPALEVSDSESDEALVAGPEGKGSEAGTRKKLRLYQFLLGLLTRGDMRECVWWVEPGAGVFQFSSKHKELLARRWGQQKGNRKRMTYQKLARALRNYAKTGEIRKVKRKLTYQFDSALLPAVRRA
Another assay has as its target T6, ELK3 (Homo sapiens, UniProt P41970 1-407).
T6 sequence: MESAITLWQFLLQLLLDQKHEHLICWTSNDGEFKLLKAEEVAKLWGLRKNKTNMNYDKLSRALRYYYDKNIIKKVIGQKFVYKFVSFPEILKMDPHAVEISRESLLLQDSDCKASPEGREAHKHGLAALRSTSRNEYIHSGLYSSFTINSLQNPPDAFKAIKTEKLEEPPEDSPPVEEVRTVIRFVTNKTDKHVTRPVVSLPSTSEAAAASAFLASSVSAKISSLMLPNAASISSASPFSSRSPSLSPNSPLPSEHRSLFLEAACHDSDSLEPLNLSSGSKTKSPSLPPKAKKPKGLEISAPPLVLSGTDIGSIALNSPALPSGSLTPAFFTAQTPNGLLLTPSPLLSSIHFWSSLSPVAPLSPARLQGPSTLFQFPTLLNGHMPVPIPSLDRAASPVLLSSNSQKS
Summed up:
as §1

Consider TCTAAA, for which the binding signal with FLI1 is 1.24 fold enrichment (6-mer frequency, TF over GST control); in the assay with ELK1, 1.22 fold enrichment (6-mer frequency, TF over GST control); in the assay with GABPA it was 1.26 fold enrichment (6-mer frequency, TF over GST control); with ERG it was 1.24 fold enrichment (6-mer frequency, TF over GST control); in the assay with ELF1 it was 1.21 fold enrichment (6-mer frequency, TF over GST control); in the assay with EHF it was 1.2 fold enrichment (6-mer frequency, TF over GST control). For the same sequence, the binding signal is 1.18 fold enrichment (6-mer frequency, TF over GST control) with SPI1; 1.16 fold enrichment (6-mer frequency, TF over GST control) in the assay with SPIB; 1.2 fold enrichment (6-mer frequency, TF over GST control) in the assay with ELK3.

Take AGCTCT: the binding signal is 1.19 fold enrichment (6-mer frequency, TF over GST control) with FLI1; 1.25 fold enrichment (6-mer frequency, TF over GST control) with ELK1; 1.17 fold enrichment (6-mer frequency, TF over GST control) with GABPA; 1.11 fold enrichment (6-mer frequency, TF over GST control) with ERG; 1.23 fold enrichment (6-mer frequency, TF over GST control) with ELF1; 1.18 fold enrichment (6-mer frequency, TF over GST control) with EHF. Further, the binding signal was 1.04 fold enrichment (6-mer frequency, TF over GST control) with SPI1; 1.04 fold enrichment (6-mer frequency, TF over GST control) with SPIB; 1.15 fold enrichment (6-mer frequency, TF over GST control) with ELK3.

On to CTTATG, for which the binding signal with FLI1 was 1.52 fold enrichment (6-mer frequency, TF over GST control); in the assay with ELK1 it was 1.56 fold enrichment (6-mer frequency, TF over GST control); with GABPA, 1.4 fold enrichment (6-mer frequency, TF over GST control); with ERG, 1.45 fold enrichment (6-mer frequency, TF over GST control); in the assay with ELF1 it was 1.38 fold enrichment (6-mer frequency, TF over GST control); with EHF it was 1.39 fold enrichment (6-mer frequency, TF over GST control). Further, the binding signal is 1.45 fold enrichment (6-mer frequency, TF over GST control) with SPI1; 1.59 fold enrichment (6-mer frequency, TF over GST control) with SPIB; 1.46 fold enrichment (6-mer frequency, TF over GST control) in the assay with ELK3.

As to TTACCT, the binding signal with FLI1 was 1.12 fold enrichment (6-mer frequency, TF over GST control); in the assay with ELK1, 1.19 fold enrichment (6-mer frequency, TF over GST control); with GABPA, 1.32 fold enrichment (6-mer frequency, TF over GST control); with ERG, 1.17 fold enrichment (6-mer frequency, TF over GST control); in the assay with ELF1 it was 1.19 fold enrichment (6-mer frequency, TF over GST control); with EHF, 1.31 fold enrichment (6-mer frequency, TF over GST control). The binding signal with SPI1 was 1.19 fold enrichment (6-mer frequency, TF over GST control); with SPIB, 1.4 fold enrichment (6-mer frequency, TF over GST control); in the assay with ELK3 it was 1.22 fold enrichment (6-mer frequency, TF over GST control).

In the case of AAGATG, the binding signal with FLI1 was 1.17 fold enrichment (6-mer frequency, TF over GST control); with ELK1 it was 1.17 fold enrichment (6-mer frequency, TF over GST control); with GABPA it was 1.11 fold enrichment (6-mer frequency, TF over GST control); with ERG, 1.11 fold enrichment (6-mer frequency, TF over GST control); with ELF1 it was 1.09 fold enrichment (6-mer frequency, TF over GST control); in the assay with EHF, 1.1 fold enrichment (6-mer frequency, TF over GST control). Besides, the binding signal in the assay with SPI1 is 1.09 fold enrichment (6-mer frequency, TF over GST control); with SPIB it was 1.16 fold enrichment (6-mer frequency, TF over GST control); in the assay with ELK3, 1.19 fold enrichment (6-mer frequency, TF over GST control).

As to TTCGAC, the binding signal is 1.52 fold enrichment (6-mer frequency, TF over GST control) with FLI1; 1.51 fold enrichment (6-mer frequency, TF over GST control) with ELK1; 1.49 fold enrichment (6-mer frequency, TF over GST control) with GABPA; 1.43 fold enrichment (6-mer frequency, TF over GST control) with ERG; 1.49 fold enrichment (6-mer frequency, TF over GST control) with ELF1; 1.41 fold enrichment (6-mer frequency, TF over GST control) with EHF. Moreover, the binding signal was 1.3 fold enrichment (6-mer frequency, TF over GST control) with SPI1; 1.45 fold enrichment (6-mer frequency, TF over GST control) with SPIB; 1.39 fold enrichment (6-mer frequency, TF over GST control) in the assay with ELK3.

Regarding TCACGC, the binding signal with FLI1 is 1.35 fold enrichment (6-mer frequency, TF over GST control); in the assay with ELK1, 1.18 fold enrichment (6-mer frequency, TF over GST control); with GABPA it was 1.22 fold enrichment (6-mer frequency, TF over GST control); with ERG it was 1.18 fold enrichment (6-mer frequency, TF over GST control); with ELF1 it was 1.2 fold enrichment (6-mer frequency, TF over GST control); with EHF, 1.24 fold enrichment (6-mer frequency, TF over GST control). Besides, the binding signal is 1.17 fold enrichment (6-mer frequency, TF over GST control) in the assay with SPI1; 1.17 fold enrichment (6-mer frequency, TF over GST control) with SPIB; 1.28 fold enrichment (6-mer frequency, TF over GST control) in the assay with ELK3.

Take AAGTAC: the binding signal is 1.52 fold enrichment (6-mer frequency, TF over GST control) with FLI1; 1.74 fold enrichment (6-mer frequency, TF over GST control) with ELK1; 1.44 fold enrichment (6-mer frequency, TF over GST control) in the assay with GABPA; 1.53 fold enrichment (6-mer frequency, TF over GST control) with ERG; 1.49 fold enrichment (6-mer frequency, TF over GST control) with ELF1; 1.59 fold enrichment (6-mer frequency, TF over GST control) with EHF. Also, the binding signal in the assay with SPI1 was 1.62 fold enrichment (6-mer frequency, TF over GST control); in the assay with SPIB it was 1.57 fold enrichment (6-mer frequency, TF over GST control); in the assay with ELK3, 1.73 fold enrichment (6-mer frequency, TF over GST control).
